Values without a mark were called inactive. Results filed as inconclusive are left out. A call without a number means that no potency is given here. Active and inactive are the calls of the source. Unless noted, calls follow the shape of the dose curve; as a rule, active = well fitted curve in the direction sought with a large enough effect; inconclusive = small, poorly fitted or top-dose-only effect, or another doubt; inactive = no such curve, though single readings can be large; an effect the other way counts as inactive or inconclusive.
What was measured:
[1] = target: Cytochrome P450 3A4 (Homo sapiens) (UniProt P08684); assay: qHTS Assay for Activators of Cytochrome P450 3A4 (AID 885); also: nearly all actives have a fitted effect of over 65% in size; also: potency is read from the fitted curve at half-maximal effect
Procedure, shortened: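 Human CYP3A4 (20 nM) with Luciferin-PPXE at 25 uM (its KM) in 200 mM KPO4; 10 min compound preincubation, then NADPH regeneration and 60 min reaction at RT. Luciferin read by luminescence; normalized to 57 uM ketoconazole full inhibition.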

[2] = target: Cytochrome P450 3A4 (Homo sapiens) (UniProt P08684); assay: qHTS Assay for Inhibitors and Substrates of Cytochrome P450 3A4 (AID 884); also: nearly all actives have a fitted effect of over 50% in size; also: potency is read from the fitted curve at half-maximal effect; as to activity change, negative = inhibition: series mostly up to about 57 µM
Procedure, shortened: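 20 nM human CYP3A4 with 25 uM Luciferin-PPXE (at KM) in 200 mM KPO4, preincubated 10 min with compound; NADPH regeneration started a 60 min RT reaction. Luciferin detected by luminescence, normalized to 57 uM ketoconazole as full inhibition.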

[3] = target: Cytochrome P450 2D6 (Homo sapiens) (UniProt P10635); assay: qHTS Assay for Inhibitors and Substrates of Cytochrome P450 2D6 (AID 891); also: nearly all actives have a fitted effect of over 60% in size; also: potency is read from the fitted curve at half-maximal effect;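 as to activity change, negative = inhibition: luciferin methyl ether substrate demethylated by CYP2D6 with NADPH regeneration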
Procedure, shortened: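 Human CYP2D6 (5 nM) with 30 uM Luciferin-ME EGE (at Km) in 100 mM KPO4, compound preincubated 10 min, then NADPH regeneration system for 60 min at room temperature. Luciferin read by luminescence; normalized to 1.43 uM quinidine.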

[4] = target: Cytochrome P450 2C19 (Homo sapiens) (UniProt P33261); assay: qHTS Assay for Inhibitors and Substrates of Cytochrome P450 2C19 (AID 899); also: nearly all actives have a fitted effect of over 60% in size; also: potency is read from the fitted curve at half-maximal effect
Procedure, shortened: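 Human CYP2C19 (5nM) with Luciferin-H EGE at 10uM (its KM) in 50mM KPO4 was preincubated with compound for 10 min at 37C. NADPH regeneration started a 60 min 37C reaction. Luciferin was read by luminescence, normalized to 57uM ketoconazole.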

[5] = Confirmation and Secondary Assay for Modulators of Hemoglobin Beta Chain Splicing at IVS2 654 locus (AID 910);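 also: per-well total GFP intensity by laser scanning cytometry after 2-day treatment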
Procedure, shortened: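 HeLa cells stably carrying EGFP interrupted by mutant beta-globin IVS2-654 intron (CMV-driven) were treated with compound for 2 days at 37C; corrected splicing was scored as total peak GFP intensity per well (488 nm excitation, 500-520 nm emission).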

[6] = Confirmation and Secondary Assay for Modulators of Hemoglobin Beta Chain Splicing at IVS2 705 locus (AID 930);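 also: HeLa cells stably expressing the EGFP-705 splicing reporter; GFP fluorescence per well restored by corrected splicing of the IVS2-705 intron in EGFP; series mostly up to about 46 µM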
Procedure, shortened: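 Fluorescence gain (488 nm laser, 500-520 nm PMT) reflects restored correct splicing of a mutant IVS2-705 intron inside EGFP in stably transfected HeLa cells after 2-day compound treatment.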

[7] = target: Alpha-galactosidase (Coffea arabica) (UniProt Q42656); assay: Counterscreen for Glucocerebrosidase Inhibitors: qHTS Assay for Coffee Bean alpha-Galactosidase at pH 4.5 (AID 957); also: series mostly up to about 77 µM
Procedure, shortened: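 Green coffee bean enzyme (2 nM final) was incubated with compounds (0.7 nM to 77 uM) and 4-methylumbelliferyl alpha-D-galactopyranoside (80 uM final) in 50 mM citric acid, 0.005% Tween-20, pH 4.5, 20 min at room temperature; AC50 from Hill fits.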

[8] = target: Alpha-galactosidase (Coffea arabica) (UniProt Q42656); assay: Counterscreen for Glucocerebrosidase Inhibitors: qHTS Assay for Coffee Bean alpha-Galactosidase at pH 5.9 (AID 998)
Procedure, shortened: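 Green coffee bean enzyme (2 nM final) was incubated with compounds (0.7 nM–77 uM) and 4-methylumbelliferyl alpha-D-galactopyranoside (80 uM) in citrate buffer pH 5.9, 20 min at room temperature. High-pH stop; fluorescence 365/440 nm; AC50 from Hill fits.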

[9] = qHTS Assay for Identification of Small Molecule Antagonists for NFkB Signaling Pathway (AID 895; active = well fitted inhibition curve with a large enough effect in the signal ratio, with a control signal flat, not every such curve was filed as active; the % refers to the signal ratio; also: potency is read from the fitted curve at half-maximal effect)
Procedure, shortened: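 NFkB-bla ME-180 cervical carcinoma cells with beta-lactamase reporter under NFkB response element; compounds added, then TNF alpha at 10 pM final (EC50), 5 h at 37 C. LiveBLAzer substrate 2 h, room temperature; emission 460/530 nm at 405 nm excitation.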

[10] = target: Muscarinic acetylcholine receptor M1 (Rattus norvegicus) (UniProt P08482); assay: qHTS Assay for Antagonists of Acetylcholine Muscarinic M1 Receptor: Kinetic Measurement of Intracellular Calcium Response (AID 943); also: potency is read from the fitted curve at half-maximal effect; nearly all actives have a fitted effect of over 75% in size
Procedure, shortened: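 CHO cells stably expressing rat M1 were loaded with no-wash Fluo-4 dye for 1 h at 37C, pre-incubated 10 min with compound, then challenged with EC80 carbachol (100 nM final); kinetic calcium read 4 min, peak/basal ratio.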

Chain of Cytochrome P450 3A4 (Homo sapiens) (P08684 whole entry, looked up): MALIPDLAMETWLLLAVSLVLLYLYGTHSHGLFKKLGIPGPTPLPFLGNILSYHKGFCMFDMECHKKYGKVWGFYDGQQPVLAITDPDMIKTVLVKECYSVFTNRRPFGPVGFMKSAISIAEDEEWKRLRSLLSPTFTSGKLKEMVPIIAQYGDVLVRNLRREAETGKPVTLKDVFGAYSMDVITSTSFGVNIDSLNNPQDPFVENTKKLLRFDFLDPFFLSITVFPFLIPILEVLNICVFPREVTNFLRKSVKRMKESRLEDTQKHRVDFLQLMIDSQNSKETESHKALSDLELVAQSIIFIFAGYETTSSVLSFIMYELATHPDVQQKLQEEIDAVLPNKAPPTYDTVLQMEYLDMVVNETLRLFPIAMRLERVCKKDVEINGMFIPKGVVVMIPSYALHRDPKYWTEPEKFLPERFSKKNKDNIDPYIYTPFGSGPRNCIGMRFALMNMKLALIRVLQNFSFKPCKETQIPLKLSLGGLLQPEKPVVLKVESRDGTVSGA
Chain of Alpha-galactosidase (Coffea arabica) (Q42656 whole entry, looked up): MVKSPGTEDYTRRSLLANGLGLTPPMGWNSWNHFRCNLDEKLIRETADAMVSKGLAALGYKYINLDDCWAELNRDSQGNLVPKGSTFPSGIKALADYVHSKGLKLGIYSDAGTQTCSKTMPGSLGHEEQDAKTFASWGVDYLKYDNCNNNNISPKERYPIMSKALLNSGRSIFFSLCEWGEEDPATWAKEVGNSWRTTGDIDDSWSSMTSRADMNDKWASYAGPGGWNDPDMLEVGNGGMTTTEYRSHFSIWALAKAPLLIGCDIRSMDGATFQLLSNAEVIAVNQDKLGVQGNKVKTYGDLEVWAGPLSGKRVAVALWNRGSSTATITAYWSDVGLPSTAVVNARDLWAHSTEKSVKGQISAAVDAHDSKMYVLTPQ
Chain of Cytochrome P450 2C19 (Homo sapiens) (P33261 whole entry, looked up): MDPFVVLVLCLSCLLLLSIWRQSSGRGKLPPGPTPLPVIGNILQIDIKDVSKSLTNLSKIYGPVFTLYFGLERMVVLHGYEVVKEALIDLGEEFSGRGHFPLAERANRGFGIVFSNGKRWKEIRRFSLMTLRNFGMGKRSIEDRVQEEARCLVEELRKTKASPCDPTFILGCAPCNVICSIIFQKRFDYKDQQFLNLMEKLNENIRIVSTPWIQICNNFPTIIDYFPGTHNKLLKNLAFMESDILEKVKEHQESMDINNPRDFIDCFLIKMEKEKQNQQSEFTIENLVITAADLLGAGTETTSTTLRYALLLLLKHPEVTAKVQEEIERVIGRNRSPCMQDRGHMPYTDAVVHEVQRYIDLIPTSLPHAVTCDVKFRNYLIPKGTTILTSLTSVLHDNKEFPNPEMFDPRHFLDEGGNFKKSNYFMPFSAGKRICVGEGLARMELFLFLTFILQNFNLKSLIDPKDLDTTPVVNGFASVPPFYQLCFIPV
Chain of Cytochrome P450 2D6 (Homo sapiens) (P10635 whole entry, looked up): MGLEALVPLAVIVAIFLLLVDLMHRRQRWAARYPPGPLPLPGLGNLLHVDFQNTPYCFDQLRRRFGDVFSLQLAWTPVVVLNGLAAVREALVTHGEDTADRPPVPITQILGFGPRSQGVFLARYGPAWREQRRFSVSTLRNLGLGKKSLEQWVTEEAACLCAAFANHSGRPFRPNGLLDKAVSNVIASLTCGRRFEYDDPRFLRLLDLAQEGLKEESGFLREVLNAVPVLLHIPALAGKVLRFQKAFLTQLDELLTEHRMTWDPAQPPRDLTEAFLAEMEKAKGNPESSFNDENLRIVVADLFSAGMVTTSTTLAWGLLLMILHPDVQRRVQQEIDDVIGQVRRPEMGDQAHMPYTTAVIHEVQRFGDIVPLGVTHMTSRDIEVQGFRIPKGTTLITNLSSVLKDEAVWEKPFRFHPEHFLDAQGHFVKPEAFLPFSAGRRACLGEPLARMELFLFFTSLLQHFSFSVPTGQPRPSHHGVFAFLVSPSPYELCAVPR
Chain of Muscarinic acetylcholine receptor M1 (Rattus norvegicus) (P08482 whole entry, looked up): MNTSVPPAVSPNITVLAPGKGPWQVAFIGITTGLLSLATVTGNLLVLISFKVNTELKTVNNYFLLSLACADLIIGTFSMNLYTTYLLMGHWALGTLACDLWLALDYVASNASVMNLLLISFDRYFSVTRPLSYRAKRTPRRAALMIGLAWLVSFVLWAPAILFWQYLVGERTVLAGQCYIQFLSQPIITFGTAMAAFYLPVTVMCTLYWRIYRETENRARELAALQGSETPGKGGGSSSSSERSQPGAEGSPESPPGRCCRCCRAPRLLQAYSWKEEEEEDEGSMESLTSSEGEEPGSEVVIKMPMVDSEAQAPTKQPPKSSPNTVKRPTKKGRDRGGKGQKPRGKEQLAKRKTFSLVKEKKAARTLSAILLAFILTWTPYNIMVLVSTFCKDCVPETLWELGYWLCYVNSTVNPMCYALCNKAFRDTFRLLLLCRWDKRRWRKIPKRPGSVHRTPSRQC

Compound: COC(=O)[C@@H]1C[C@H]2CC[C@H](O)C[C@H]2N1CC1CC1
- Potency [1]: inactive

Compound: CC(=O)[C@]1(O)CC[C@@H]2[C@H]3C[C@@H](C)C4=CC(=O)CC[C@@]4(C)[C@H]3[C@@H](O)C[C@]21C
- activity change, positive = activation [1]: -33% [at 11.4 µM]

Compound: CN1CCc2nc(CO)c(CO)cc2C1
- activity change, negative = inhibition [2]: -11.6% [at 11.4 µM]
- activity change, negative = inhibition [3]: -13.1% [at 11.4 µM]
- activity, negative = inhibition [4]: 81.3% [at 11.4 µM]

Compound: CC(C)CCCC1(C)C=Cc2c(O)c3c(c(CCC(C)C)c2O1)OC12C(CC4CC1C(C)(C)OC2(CCC(C)C(=O)O)C4O)C3=O (stereo not given)
- Potency [2]: inactive
- Potency [5]: inactive
- outcome [6]: inactive

Compound: COC(=O)[C@@H]1[C@@H](O)[C@@]2(O)c3c(OC)cc(OC)cc3O[C@@]2(c2ccc(OC)cc2)[C@H]1c1ccccc1
- activity change, positive = activation [1]: -35.6% [at 11.4 µM]

Compound: CC(=O)c1c(O)c(C)c(O)c2c1OC1=CC(=O)C(C(C)=O)C(=O)C12C (stereo not given)
- Potency [1]: inactive

Compound: CC(C)=CCCC1(C)C=Cc2c(O)c3c(c(CC=C(C)C)c2O1)OC12C(CC4CC1C(C)(C)OC2(C/C=C(/C)C(=O)O)C4O)C3=O (stereo not given)
- Potency [2]: inactive
- Potency [5]: inactive
- outcome [6]: inactive

Compound: COC(=O)[C@@H]1C[C@@]2(O)[C@H](O)[C@H](O)[C@H](O)C[C@H]2N1Cc1cccnc1
- Potency [1]: inactive

Compound: COC(=O)[C@H]1C(=O)c2ccccc2O[C@@](C(=O)OC)(c2ccccc2)[C@@H]1c1ccccc1
- Potency [2]: 3.98 µM (active)
- activity change, positive = activation [1]: -63.3% [at 11.4 µM]

Compound: CC(C)=CCC1=C(O)c2ccccc2C(=O)C1=O
- Potency [1]: inactive

Compound: CCN(CC)c1ccc2c(C)cc(=O)oc2c1
- Potency [1]: inactive

Compound: CN1[C@@H]2CC[C@H]1CC(NC(=O)c1nn(C)c3ccccc13)C2 (stereo not given in full)
- Potency [2]: inactive
- outcome [7]: inactive
- outcome [8]: inactive

Compound: C=CCc1cc(OC)c2c(c1OC)OCO2
- Potency [2]: 7.94 µM (active)
- Potency [1]: inactive
- Potency [5]: inactive
- outcome [6]: inactive

Compound: OC[C@@H]1O[C@@H](n2cnc3cncnc32)[C@@H](O)[C@H]1O
- Potency [2]: inactive
- outcome [7]: inactive
- outcome [8]: inactive

Compound: c1ccc(CN2CCC3(CCc4ccccc43)CC2)cc1
- Potency [2]: inactive
- Potency [3]: 0.0063 µM (active)
- Potency [4]: 2.51 µM (active)

Compound: CC(C)c1cccc(O)c(=O)c1
- Potency [1]: inactive

Compound: C[C@@]12CC[C@@H]3[C@@H](CC[C@H]4C[C@@H](O)CC[C@]43C)[C@H]1CC[C@@H]2c1cc(C(F)(F)F)n[nH]1
- activity change, negative = inhibition [2]: 103% [at 11.4 µM]
- Potency [1]: 2.51 µM (active)
- Potency [4]: 2.51 µM (active)

Compound: C[C@@H]1Cc2ccccc2N1NC(=O)c1ccc(Cl)c(S(N)=O)c1 (stereo not given in full)
- Potency [1]: inactive

Compound: O=C1OC(=O)[C@@H]2[C@@H]1[C@@H]1CC[C@H]2O1
- Potency [3]: inactive
- outcome [7]: inactive
- outcome [8]: inactive

Compound: O[Si@](CCCN1CCCCC1)(c1ccc(F)cc1)C1CCCCC1
- Potency [1]: inactive
- Potency [3]: 0.501 µM (active)
- outcome [7]: inactive
- outcome [8]: inactive

Compound: COc1cc(C(=O)OC2CC[C@]3(C)C4CCC5[C@]6(O)CC(O)[C@]7(O)C(CN8CC(C)CCC8[C@]7(C)O)[C@]6(O)C[C@@]53O[C@]24O)cc(OC)c1OC (stereo not given in full)
- Potency [1]: inactive

Compound: COC1C=CC23c4cc5c(cc4CN(CC2O)C3C1)OCO5 (stereo not given)
- Potency [1]: inactive

Compound: COC(=O)CCC(C)C1CCC2C3C(O)C[C@@H]4CC(O)CC[C@@]4(C)C3CC(O)[C@]12C (stereo not given in full)
- Potency [1]: inactive

Compound: CC1(C)C2(Cl)C(Cl)C(Cl)C(Cl)(C(Cl)Cl)C1(Cl)C2Cl (stereo not given)
- Potency [1]: inactive

Compound: CCCCCCCC/C=C\CCCCCCCC(N)=O
- Potency [1]: inactive

Compound: CN1[C@@H](CC(=O)c2ccccc2)CCC[C@@H]1C[C@@H](O)c1ccccc1
- Potency [9]: 12.6 µM [stimulated with 10 pM TNF alpha] (active)
- Potency [10]: 5.62 µM (active)
- outcome [7]: inactive

Compound: CCC1=C(C[C@H]2NCCc3ccccc32)C[C@@H]2c3cc(OC)c(OC)cc3CCN2C1
- Potency [3]: 2.51 µM (active)

Compound: CCCN1[C@@H]2C[C@@H](O)CC[C@@H]2C[C@H]1C(=O)OC
- Potency [1]: inactive

Compound: O[C@@H]1[C@@H]2c3cc4c(cc3CN3CCC(=C[C@@H]1O)[C@H]23)OCO4
- Potency [3]: 3.98 µM (active)

Compound: CC(=O)[C@@H]1CC[C@@H]2[C@@H]3CCC4=CC(=O)CC[C@@]4(C)[C@H]3CC[C@]21C
- Potency [1]: 3.98 µM (active)
- Potency [4]: 7.94 µM (active)

Compound: O=C(O)c1cc2c(cc1S(=O)(=O)O)[C@H]1[C@@H]([C@H]3[C@H]2[C@@]2(Cl)C(Cl)=C(Cl)[C@]3(Cl)C2(Cl)Cl)[C@]2(Cl)C(Cl)=C(Cl)[C@@]1(Cl)C2(Cl)Cl
- activity change, positive = activation [1]: -41.4% [at 11.4 µM]

Compound: C=C(CO)[C@H]1Cc2c(ccc3c2O[C@H]2COc4cc(OC)c(OC)cc4[C@@H]2C3=O)O1
- Potency [4]: 5.01 µM (active)

Compound: CC(C)(C)c1ccc(OC(=O)Nc2ccc(O)c(C(=O)O)c2)cc1
- activity change, negative = inhibition [3]: 22.6% [at 11.4 µM]

Compound: C[C@]12CCC3c4ccc(OC(=O)c5ccccc5)cc4CCC3C1CCC2=O (stereo not given in full)
- Potency [1]: inactive

Source: PubChem BioAssay (NCATS)
